HTR5A ag = activates human HTR5A in OPRM1-OPRD1 agonist counter-screen | HTR5A agonist assay, luminescence, cell-based | activation, % at 9.3 µM | hit rate 0.61% among 340,000 | P47898 | AID 504692; in the data active means activation mostly above about 9.5%, no sharp cut-off; inactive means mostly below about 7.6%;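 further: 0% = cells with vehicle only and 100% = reference agonist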
OPRM1-OPRD1 inv = inverse agonist of human OPRM1-OPRD1 heterodimerization; P35372+P41143; cell-based MOR-DOR heterodimer luminescence, inverse agonism; inhibition, % at 9.3 µM; hit rate 0.21% among 340,000; AID 504357; in the data active means inhibition above about 22%, passing the limit was not always enough;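 further: 0% = cells with DMSO and 100% = wells without cells with DMSO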
Target sequence (P35372 whole entry, looked up): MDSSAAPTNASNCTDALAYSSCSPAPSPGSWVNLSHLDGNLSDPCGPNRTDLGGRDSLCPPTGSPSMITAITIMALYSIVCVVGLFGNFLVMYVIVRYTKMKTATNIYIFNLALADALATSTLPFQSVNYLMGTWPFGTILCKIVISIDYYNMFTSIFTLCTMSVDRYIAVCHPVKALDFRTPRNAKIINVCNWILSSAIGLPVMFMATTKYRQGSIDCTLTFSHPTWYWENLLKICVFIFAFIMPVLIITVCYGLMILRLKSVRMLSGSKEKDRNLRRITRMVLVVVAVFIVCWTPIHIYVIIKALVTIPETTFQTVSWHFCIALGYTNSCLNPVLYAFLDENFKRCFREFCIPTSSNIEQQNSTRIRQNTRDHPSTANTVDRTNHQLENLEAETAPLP
Target sequence (P41143 whole entry, looked up): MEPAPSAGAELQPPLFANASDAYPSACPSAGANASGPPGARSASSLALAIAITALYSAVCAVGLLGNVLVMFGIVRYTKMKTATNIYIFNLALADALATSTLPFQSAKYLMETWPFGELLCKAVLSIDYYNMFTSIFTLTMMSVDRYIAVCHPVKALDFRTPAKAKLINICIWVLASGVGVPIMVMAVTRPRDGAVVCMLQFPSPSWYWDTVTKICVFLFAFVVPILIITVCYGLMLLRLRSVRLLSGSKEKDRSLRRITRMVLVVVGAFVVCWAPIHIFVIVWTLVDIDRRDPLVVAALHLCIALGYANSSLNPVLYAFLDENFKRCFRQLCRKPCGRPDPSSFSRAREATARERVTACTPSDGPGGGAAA
HTR5A inv ctr = HTR5A inverse agonism, opioid heterodimer counter-screen; P47898; HTR5A cell line, luminescence; hit rate 0.083% among 340,000; inhibition, % at 9.3 µM; AID 504634; in the data active means inhibition mostly above about 23%, no sharp cut-off; inactive means mostly below about 18%;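 further: 0% = cells with DMSO and 100% = no-cell wells with DMSO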
OPRM1-OPRD1 ag = OPRM1-OPRD1 heterodimerization agonism | activation, % at 9.3 µM | hit rate 0.3% among 340,000 | AID 504326 | cells, luminescence; in the data active means activation above about 18%;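 further: 0% = vehicle-treated cells and 100% = reference agonist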
Starred values were filed as active, the others as inactive. Most compounds without a hit are left out; they make up all but 1.1% or so of the library.

SMILES	HTR5A ag	OPRM1-OPRD1 inv	HTR5A inv ctr	OPRM1-OPRD1 ag
Cc1sc2nc(CN3CCN(c4ccc(O)cc4)CC3)[nH]c(=O)c2c1C	12.2*	4.7	-38.5	-0.9
COc1ccccc1NC(=O)OC(C)c1ccc(Cl)cc1 (stereo not given)	17.2*	-5.2	-49.0	0.8
O=[N+]([O-])c1ccc(COc2cccc3cccnc23)cc1	-2.5	4.3	9.4	-1.0
Cc1cccc(N(C)C(=O)CN(C)S(=O)(=O)c2ccc3c(c2)c(=O)n(C)c(=O)n3C)c1	12.5*	12.0	-4.0	-2.3
CCn1cc(Cl)c(C(=O)N2N=C(c3ccc4ccccc4c3)CC2c2ccccc2O)n1 (stereo not given)	11.8*	-24.4	-43.2	4.7
COC(=O)c1ccc2c(c1)N(Cc1ccccc1F)C(=O)c1ccccc1S2=O (stereo not given)	1.6	2.9	-4.5	-0.5
Cc1cc(C)c(-c2c(O)c3c(n(C)c2=O)CC(C)(C)CC3=O)c(C)c1	-2.4	4.0	6.4	-0.7
COc1ccc(NC(=O)CC2C(=O)N(c3ccc(F)cc3)C(=S)N2NC(=O)c2ccc(Cl)cc2)cc1 (stereo not given)	12.1*	-2.5	5.7	0.5
COc1cc(OC)cc(C(=O)OCC(=O)c2ccc(S(=O)(=O)N3CCCCC3)cc2)c1	6.5	6.2	-16.6	-1.6
Cc1ccc(N2CC(NS(=O)(=O)c3cc(F)ccc3F)CC2=O)cc1C (stereo not given)	0.2	1.6	7.3	-0.3
Cc1cc(-c2nnc(SCC(=O)Nc3nccs3)o2)no1	-1.9	-3.8	5.5	0.7
COC(=O)C1C(=O)C(C(=O)c2ccc([N+](=O)[O-])cc2)C(=O)CC1(C)C (stereo not given)	5.3	6.1	-14.8	-1.2
O=C(Nc1cccc(C(F)(F)F)c1)Nc1ccc2[nH]c(=O)[nH]c2c1	12.7*	-12.5	-47.7	2.8
CC(=O)OCCNc1cc(Sc2nc3ccccc3[nH]2)c2nonc2c1[N+](=O)[O-]	-6.3	35.1*	-0.8	-6.3
CC1CC(=O)c2c(cc3c(-c4c(O)cc(O)c5c(O)c6c(cc45)OC(C)CC6=O)c(O)cc(O)c3c2O)O1 (stereo not given)	16.8*	-412.3	12.6	81.7*
O=C(O)CC1(CC(=O)Nc2ccc(C(F)(F)F)cc2)CCCC1	9.5*	5.1	-35.7	-1.1
CC(=O)N1CCN(c2ncnc3sc(-c4ccccc4)cc23)CC1	-1.6	8.9	4.4	-1.9
O=C(CC1SC(N2CCCC2)=NC1=O)Nc1ccc(C(=O)NCc2ccc(F)cc2)cc1 (stereo not given)	3.1	9.6	6.9	-1.5
Cc1ccc(-c2nc3cccnc3s2)cc1NS(=O)(=O)c1ccc2c(c1)OCCO2	15.2	0.3	-46.3	-0.1
CC(/C=C/c1ccco1)=N\NC(=O)CNc1ccc2ccccc2c1	12.0*	-0.6	-18.1	0.1
COc1ccc(CN(CCC(c2ccccc2)c2ccc(OC(C)C)cc2)C(=O)CCl)cc1OC (stereo not given)	52.1*	-454.3	-61.8	82.1*
Cc1nc(SCC(=O)NNC(=O)c2ccc(F)cc2)c2ccccc2n1	12.8*	8.4	-31.4	-2.0
O=C(/C=C/C(Cl)(Cl)Cl)Nc1ccc(Cl)cc1	16.5*	-79.2	-63.4	18.1*
COc1ccc(CCc2nnc(CCC(=O)N(C)Cc3ccnc4ccccc34)o2)cc1	-1.6	4.4	-23.4	-0.9
O=S(=O)(Nc1cccc(-c2nc3cccnc3s2)c1)c1ccc2c(c1)OCCO2	12.6*	-11.6	1.6	2.1
SMILES	HTR5A ag	OPRM1-OPRD1 inv	HTR5A inv ctr	OPRM1-OPRD1 ag
c1ccc(C(c2c[nH]c3ccccc23)c2c[nH]c3ccccc23)nc1	31.8*	-7.0	-76.0	1.7
CC1CCN(C(=O)COC(=O)c2cc([N+](=O)[O-])ccc2N2CCOCC2)CC1	12.1*	2.2	-32.9	-0.4
COc1c(F)c(F)c(C(=O)Nc2ccc(N3CCN(Cc4ccccc4)CC3)cc2)c(F)c1F	9.8*	-30.1	-40.1	5.3
CC1CCCCN1C(=O)CSc1nc(N)nc(N)n1 (stereo not given)	-1.6	9.8	4.0	-1.9
Cc1sc(-c2ccncc2)nc1OC(=O)c1ccc(F)cc1F	9.8*	-6.9	-25.6	1.2
Cc1ccc(N2CCN(CC(O)COC3CCCCC3)CC2)cc1 (stereo not given)	10.3*	9.8	8.0	-1.8
O=C(NCc1ccc(F)cc1)c1noc2c1CCCCC2	14.2*	-21.9	-6.1	3.9
Cc1cc(C2C(=O)c3ccccc3C2=O)c(C)c(C)c1C	6.5	22.0	-23.8	-4.3
COC(CN(C)C(=O)c1cn(C)c2ccc(S(=O)(=O)N(C)C3CCCCC3)cc2c1=O)OC	-1.6	10.7	6.2	-2.1
O=C(CCCn1c(SCc2cccc([N+](=O)[O-])c2)nc2ccccc2c1=O)NCC1CCCO1 (stereo not given)	4.3	15.4	-11.8	-3.1
Cc1cccc(NC(=O)CN2C(=O)N/C(=C/c3ccc(C)s3)C2=O)c1	12.0*	-145.4	-23.4	23.4*
O=C(/C=C/c1ccc(Br)cc1)NC1CCCCCC1	13.7*	-7.3	-18.4	1.4
CC(C)(C)NC(=O)COC(=O)c1ccccc1C(=O)c1ccccc1	3.9	-9.7	20.0	1.8
O=C1c2ccccc2C(=O)N1CC1c2ccccc2CCN1C(=O)CN1CCOCC1 (stereo not given)	10.6*	-0.5	-27.2	0.1
Cc1cc(=O)oc2cc(OC(C)C)ccc12	0.8	9.4	-7.1	-1.8
Cc1cc(C)c(S(=O)(=O)NCc2csc(C)n2)c(C)c1	3.0	5.5	-11.5	-1.2
Cc1noc(C)c1Cc1c(Cl)cccc1Cl	2.6	-10.3	4.1	2.2
COc1ccccc1N1C(=O)c2ccc(C(=O)Nc3ccc(C(=O)O)cc3)cc2C1=O	1.1	24.8	-4.1	-5.5
CC(C)CN1C(=O)c2ccc(C(=O)NCc3ccccn3)cc2C1=O	9.6*	-1.2	-10.0	0.2
COCCN(CCOC)C(=O)C1CCCN(S(=O)(=O)c2ccc(NC(=O)OC)cc2)C1 (stereo not given)	1.7	6.5	17.1	-1.3
O=C(Cn1c(=O)n(CC(=O)N2CCCCC2)c(=O)c2sccc21)NCc1ccccc1	1.5	6.8	-20.2	-1.2
O=C(NC1CCCCC1)c1ccc([N+](=O)[O-])o1	4.4	-25.4	-7.4	4.0
c1ccc2c(c1)CC/C2=N/Nc1nc2ccccc2[nH]1	11.7*	-30.6	-32.5	6.5
COc1ccccc1N(CC(=O)NCCSc1ccccn1)S(=O)(=O)c1ccccc1	12.0*	-9.9	-47.0	1.2
COc1ccc(C(=O)Nc2cc(OC)ccc2OC)cc1	-8.7	8.5	-2.8	-1.5
Cc1cc(=O)n2nc(N3CCCC3C(=O)Nc3cccc(Cl)c3C)sc2n1 (stereo not given)	0.4	9.8	-1.2	-1.7
O=C(NC(=S)Nc1c(Cl)ccc2nsnc12)c1ccccc1F	10.1*	6.9	-7.2	-1.4
CCOC(=O)c1ccc2c(c1)N(Cc1ccccc1C)C(=O)c1ccccc1S2=O (stereo not given)	9.5*	6.9	-31.9	-1.2
O=C(N1CCN(c2ncccn2)CC1)C12CC3CC(CC(C3)C1)C2	-1.8	8.8	-15.8	-1.7

High-throughput results from PubChem BioAssay.
